Results reported in PubChem BioAssay (EPA / NIEHS).
Active and inactive are the calls of the source. How the source made its calls: active means hit-call score of the fitted dose curve at least 0.9, where 1 is the maximum; inactive means score below 0.9.

test: ATG_M_19_CIS: Attagene CIS-FACTORIAL HepG2 Assay for M19 Transcription Factor (Internal Marker) (AID 2282939); conditions: HepG2 Attagene CIS-FACTORIAL M19 internal marker reporter; actives raise or lower the signal
Method: ATG_CIS is a cell-based, multiplexed-readout assay that uses HepG2, a human liver cell line, with measurements taken at 24 hours after chemical dosing in a 24-well plate.ATG_M_19_CIS is one of 52 assay component(s) measured or calculated from the ATG_CIS assay. It is designed to make measurements of mRNA induction, a form of inducible reporter, as detected with fluorescence intensity signals by Reverse transcription polymerase chain reaction (RT-PCR) and Capillary electrophoresis technology.Data from the assay component ATG_M_19_CIS was analyzed into 1 assay endpoint. This assay endpoint, ATG_M_19_CIS, was analyzed with bidirectional fitting relative to DMSO as the negative control and baseline of activity. Using a type of inducible reporter, measures of mRNA for gain or loss-of-signal activity can be used to understand the background control at the transcription factor-level as they relate to the gene . Furthermore, this assay endpoint can be referred to as a secondary readout, because this assay has produced multiple assay endpoints where this one serves a background control function. To generalize the intended target to other relatable targets, this assay endpoint is annotated to the background measurement intended target family, where the subfamily is internal marker.
Human liver HepG2 cells are transiently transfected with multiple reporter transcription units (MRTUs) in 6-well plates using FuGene 6 reagent (Roche; 3 ml FuGene/1 mg DNA). The MRTU constructs are regulated by a cis-regulating element (promoter). […] A major difference between the CIS and TRANS system is that in CIS activities of endogenous TFs are measured, whereas the TRANS assay evaluates changes in activities of exogenous, chimeric NR-Gal4 proteins. […] At the end of 24 hour incubation, total RNA was isolated using TriZol reagent (Invitrogen). The isolated RNA is then reverse-transcribed using oligo(dT) primer and Mo-MLV reverse transcriptase (Invitrogen) with DNAse I (Ambion) treatment for 30 min. The one-tenth of the produced cDNA was amplified by PCR using Taq DNA polymerase (Invitrogen) and two reporter sequence-specific primers. The PCR products were fluorescently labeled by primer extension with 6-arboxyfluorescein (6-FAM) 5'-labeled reporter sequence-specific primer (2 min at 95 C, 20 s at 68 C and 10 min at 72 C) and these products were digested with 5U of HpaI (New England Biolabs) for 2h at 37 C. The fragments were purified using Qiaquick PCR columns (Qiagen), analyzed on an ABI 3130xL genetic analyzer (Applied Biosystems) with peak positions identified by using a set of X-rhodamine (ROX)-labeled MapMarker1000 molecular weight standards (BioVentures). The raw capillary electrophoresis data was processed using Attagraph software (Attagene).

outcome, inactive:
Cc1occc(=O)c1OC(=O)C(C)C, CCCCCCC(O)CCCCCCCCCCC(=O)O (stereo not given), CCOC(=O)c1ccc(N)cc1, C=C(C#N)C(=O)OCC, CCCCCCCCSCCO, CCCC(O)C(O)CO (stereo not given), O=c1[nH]c(=O)c2cn[nH]c2[nH]1, CCCCCCOC(=O)C(C)C, C[C@H]1O[C@@H](O[C@H]2[C@@H](O)C[C@H](O[C@H]3[C@@H](O)C[C@H](O[C@H]4CC[C@@]5(C)[C@H](CC[C@@H]6[C@@H]5C[C@@H](O)[C@]5(C)[C@@H](C7=CC(=O)OC7)CC[C@]65O)C4)O[C@@H]3C)O[C@@H]2C)C[C@H](O)[C@@H]1O, Cc1ccc(N)c(S(=O)(=O)O)c1, CN(c1nccc(=O)[nH]1)C1CCN(c2nc3ccccc3n2Cc2ccc(F)cc2)CC1, OCCOCCN1CCN(C2=Nc3ccccc3Sc3ccccc32)CC1, CCCCC(CC)COC(C)=O (stereo not given), C=C1C[C@]23C[C@@]1(O)CC[C@H]2[C@@]12C=C[C@H](O)[C@@](C)(C(=O)O1)[C@H]2[C@@H]3C(=O)O, O=[N+]([O-])c1cccc(Cl)c1, Cc1ccc(C)o1, C=CCCC(=O)/C=C/C1C(C)=CCCC1(C)C (stereo not given), CCC(C)c1cc([N+](=O)[O-])cc([N+](=O)[O-])c1OC(=O)OC(C)C (stereo not given), Oc1ccc2cc(SSc3ccc4cc(O)ccc4c3)ccc2c1, CCCCCCCCCCCCCCCC(=O)OC/C=C(C)/C=C/C=C(C)/C=C/C1=C(C)CCCC1(C)C, CCCCCCCCCC(C)C=O (stereo not given), CCOCCOCCOCC, CC(C=O)Cc1ccc(C(C)(C)C)cc1 (stereo not given), Cc1[nH]c(=O)c(C#N)cc1-c1ccncc1, C1CCOC1, C[N+](C)(C)CCCCCC[N+](C)(C)C, C=C(C)CNCC, C=C(C)C(=O)OCCOC1CC2CC1C1C=CCC21 (stereo not given), O=C(O)CCCCCCCCCCCC(=O)O, CCCCCCOCCOCCO, CCOC(=O)COC(=O)c1cc(Oc2ccc(C(F)(F)F)cc2Cl)ccc1[N+](=O)[O-], CCc1cc(Cc2cc(CC)cc(C(C)(C)C)c2O)c(O)c(C(C)(C)C)c1, CCOc1ccc(N=Nc2ccc(C=Cc3ccc(N=Nc4ccc(OCC)cc4)cc3S(=O)(=O)O)c(S(=O)(=O)O)c2)cc1, CC(C)(C)CC(C)(C)c1ccc(OCCOCC[N+](C)(C)Cc2ccccc2)cc1, CCC1(c2ccccc2)C(=O)NCNC1=O, CN1C(=O)c2ccccc2C1=O, CCOC(=O)C(C#N)=C(c1ccccc1)c1ccccc1, Nc1ccn([C@H]2CS[C@@H](CO)O2)c(=O)n1, O=C1OC(=O)c2c(Cl)c(Cl)c(Cl)c(Cl)c21, CC(C)CCCCCCc1ccc(OCCOCCO)cc1
